“And” between values parts separate entries of the source, which are not always exact repeats. Equal entries are not always repeated. The campaign covered roughly 360,000 compounds. About 3,100 (0.86%) were called active. This is one part of a sample in which actives are shown more often than they occur.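 Rule for the calls: active = inhibition or corrected inhibition above about 18%, plus a signal ratio from 0.5 to 1.5 (limit read from the data, passing the limit was not always enough); inactive = the rest.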
target: Neuropilin-1 (Homo sapiens) (UniProt O14786); test: NRP-1/CendR peptide interaction modulators – biochemical, fluorescence polarization, uHTS, primary screen (AID 602438); details: FAM-RPARPAR peptide binding to NRP-1, fluorescence polarization; at 25 µM; stronger effect = higher value
Sequence (O14786 whole entry, looked up): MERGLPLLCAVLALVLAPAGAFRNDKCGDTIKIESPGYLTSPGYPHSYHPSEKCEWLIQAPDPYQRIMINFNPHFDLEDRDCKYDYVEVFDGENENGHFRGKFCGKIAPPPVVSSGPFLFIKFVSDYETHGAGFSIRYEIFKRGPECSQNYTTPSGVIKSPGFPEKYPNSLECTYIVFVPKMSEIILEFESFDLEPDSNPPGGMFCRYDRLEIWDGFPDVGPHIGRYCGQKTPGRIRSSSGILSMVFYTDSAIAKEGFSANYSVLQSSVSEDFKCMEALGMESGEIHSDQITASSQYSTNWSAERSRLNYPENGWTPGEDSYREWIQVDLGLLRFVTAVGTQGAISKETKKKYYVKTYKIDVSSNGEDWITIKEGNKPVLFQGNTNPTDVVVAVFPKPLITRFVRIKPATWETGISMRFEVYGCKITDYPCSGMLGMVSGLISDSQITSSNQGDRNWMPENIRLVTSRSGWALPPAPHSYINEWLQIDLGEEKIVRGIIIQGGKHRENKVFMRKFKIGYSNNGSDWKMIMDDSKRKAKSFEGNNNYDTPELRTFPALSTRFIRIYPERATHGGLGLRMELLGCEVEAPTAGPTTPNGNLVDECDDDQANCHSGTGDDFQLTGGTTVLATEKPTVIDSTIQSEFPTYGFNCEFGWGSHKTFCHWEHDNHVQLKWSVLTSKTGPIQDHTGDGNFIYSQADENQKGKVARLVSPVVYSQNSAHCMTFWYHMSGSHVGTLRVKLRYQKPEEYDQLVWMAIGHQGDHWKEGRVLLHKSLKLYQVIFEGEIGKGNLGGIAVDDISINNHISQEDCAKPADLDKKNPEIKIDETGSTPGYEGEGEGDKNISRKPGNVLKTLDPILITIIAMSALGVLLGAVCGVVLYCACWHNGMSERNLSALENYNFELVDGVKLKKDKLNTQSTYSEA

Row | Structure (SMILES) | inhibition
1 | COc1cc(/C=C/c2ccc(/C=C/c3cc(OC)c(OC)c(OC)c3)cc2)cc(OC)c1OC | 20.5% (active)
2 | Cc1c(C(C)CCCO)oc(=O)c2c1Oc1c(C)c(C(C)C[C@@H](C)O)oc(=O)c1C2 (stereo partly drawn) | 13.8% (inactive)
3 | O=C(NCCCc1ccccc1)C1CCC(=O)N(CCc2ccc(Cl)cc2)C1 (stereo not drawn) | 8.8% (inactive)
4 | COc1cccc(NC(=O)N2CCC(NC(=O)C(Cc3cccc(C)c3)NC(C)=O)CC2)c1 (stereo not drawn) | 9.8% (inactive)
5 | Cc1ccccc1Cn1c(C)c(C(=O)NCc2cccc(C(F)(F)F)c2)sc1=O | -0.6% (inactive)
6 | CCOC(=O)c1ccc(NC(=S)N2CCN(c3ccccn3)CC2)cc1 | 11.2% (inactive)
7 | Cc1nc2ccc(C(=O)N(C)CC3CCCN(CCc4ccc(Cl)cc4)C3)cc2[nH]1 (stereo not drawn) | 8.8% (inactive)
8 | Cc1ccc(C2=Nc3c(ccc4ccccc34)C(c3ccncc3)=NN2)cc1 | 25.8% (active)
9 | COC(=O)C1[C@H]2SC(C)(C)C(C(=O)OC)N2C(=O)N1Cc1nc2ccccc2s1 (stereo partly drawn) | 4.5% (inactive)
10 | COc1nc(-c2ccc(Cl)cc2)ccc1-c1noc(-c2cccs2)n1 | 49.1% (active)
11 | COc1ccc(Cn2c(=O)sc3ccccc32)cc1OC | -6.5% (inactive)
12 | COc1ccc(Cl)cc1-c1cc(C(=O)Nc2cc(OC)c(OC)c(OC)c2)[nH]n1 | 5.6% (inactive)
13 | CCOc1ccc(S(=O)(=O)NCCC(=O)NCC(C)(C)N2CCOCC2)cc1 | -3.6% (inactive)
14 | Cn1c(CCC(=O)Nc2ccccc2F)nnc1SCC(=O)Nc1ccccc1Cl | -3.9% (inactive)
15 | Cc1ccc(S(=O)(=O)N(CC(=O)NCCSC2CCCCC2)c2ccccc2F)cc1 | -1.5% (inactive)
16 | CCOC(=O)N1CCN(C(=O)CNC(=O)Cc2ccc(Cl)cc2)CC1 | 24.6% (active)
17 | CCOC(=O)N1CCN(CC(=O)Nc2ccc(F)cc2)CC1 | -14.8% (inactive)
18 | CCOC(=O)c1c(NC(=O)COC(=O)c2ccc(S(=O)(=O)C(F)F)cc2)sc(C(=O)N(C)C)c1C | -19.4% (inactive)
19 | COCCOC(=O)C1=C(C)Nc2nc(C)nn2C1c1ccccc1 (stereo not drawn) | 36.8% (active)
20 | Cc1cc2oc(=O)cc(-c3ccccc3)c2c(C)c1-c1ccc(OC(F)(F)F)cc1 | 0.8% (inactive)
21 | O=c1ccc(S(=O)(=O)N2CCCC2)cn1Cc1nc(-c2ccccc2)no1 | 3.3% (inactive)
22 | Nc1cccc(OCCCCCOc2cccc(N)c2)c1 | 7% (inactive)
23 | CN(C)C(=O)COC(=O)c1cccc(S(=O)(=O)N2CC3(C)CC2CC(C)(C)C3)c1 (stereo not drawn) | 9.7% (inactive)
24 | O=C(C/C(=N\NC(=O)c1ccccc1Br)C(F)(F)F)c1cccs1 | 0% (inactive)

Row | Structure (SMILES) | inhibition
25 | CCN(Cc1ccccc1)S(=O)(=O)c1cc(C(=O)O)ccc1OC | 13.4% (inactive)
26 | O=C(COC(=O)c1cccnc1Cl)NC12CC3CC(CC(C3)C1)C2 | 8% (inactive)
27 | CCOC(=O)C1=CC[C@@H](c2ccccc2)N(S(=O)(=O)c2ccc(C)cc2)[C@H]1c1ccc(CC)cc1 | 11.1% (inactive)
28 | COc1cc2c(cc1OC)C(C(C)C)=NC(C)(C)C2 | -1.6% (inactive)
29 | Cc1ccc(C(=O)COC(=O)c2cccc(N3C(=O)c4c(C)nc5ccccc5c4C3=O)c2)cc1C | -9.4% (inactive)
30 | COc1ccc(OCC(=O)NCCc2ccc(S(N)(=O)=O)cc2)cc1 | -12.6% (inactive)
31 | CSCCC(NS(=O)(=O)c1ccc(C)cc1)C(=O)N(C)CC(=O)Nc1ccccc1Br (stereo not drawn) | 3.9% (inactive)
32 | COC(=O)Nc1ncc(CN2CCCCC2)s1 | 6.1% (inactive)
33 | CC(C)(C)OC(=O)C[C@@H]1C/C=C\C[C@@H](CC(=O)N(CCO)Cc2ccccc2)C(=O)N[C@H](Cc2ccccc2)COC1=O | -9.4% (inactive)
34 | COc1ccccc1N(CCOc1ccccc1)S(=O)(=O)c1ccccc1 | 26.1% (active)
35 | Cc1ccc(S(=O)(=O)N2CCC(=O)N([C@H](COCc3ccccc3)C(C)C)CC2)cc1 | -3.6% (inactive)
36 | COc1ccc(CN2[C@@H](CC(=O)O)c3cc(F)ccc3S2(=O)=O)cc1 | 26.2% (active)
37 | O=C(CCNC(=O)C1CCN(S(=O)(=O)c2ccccc2)CC1)NC1CC1 | -0.4% (inactive)
38 | COc1ccc(N2CCN(C(=O)[C@@H](NC(=O)c3cc(OC)cc(OC)c3)C(C)C)CC2)cc1 | 4% (inactive)
39 | CC12COC3(C(=O)Nc4ccc(Cl)cn4)CC1CCC32C (stereo not drawn) | -0.2% (inactive)
40 | Cc1cccc(C)c1NC(=O)COC(=O)c1ccccc1O | 6.8% (inactive)
41 | CCOC(=O)N1CCN(C(=O)C(C)NC(=O)c2ccco2)CC1 (stereo not drawn) | 5.9% (inactive)
42 | O=C(C(NS(=O)(=O)c1cccc2nsnc12)c1ccccc1)N1CCN(c2ccccc2)CC1 (stereo not drawn) | 3.4% (inactive)
43 | O=C(NCC1CCCO1)c1ccccc1-c1nc(-c2ccccc2Cl)no1 (stereo not drawn) | 8% (inactive)
44 | O=C(CCl)NNc1cccc(Cl)n1 | 5.6% (inactive)
45 | C=CCn1nc(-c2ccccc2)c2c(C)onc2c1=O | -1.4% (inactive)
46 | Cc1ccc(F)c(S(=O)(=O)NC(=O)C2(C)CCN2C(=O)CCc2cccs2)c1 (stereo not drawn) | 0.1% (inactive)
47 | CCOC(=O)C1(Cc2ccccc2C)CCCN(C(=O)CN2C(=O)CSC2=O)C1 (stereo not drawn) | 5.9% (inactive)
48 | O=C(CSc1n[nH]c(-c2cccnc2)n1)Nc1ccnc2ccccc12 | -6.1% (inactive)

Row | Structure (SMILES) | inhibition
49 | COCCNC(=O)C1CCCN(Cc2ccccc2Cl)CC1 (stereo not drawn) | 2% (inactive)
50 | O=C(NCc1ccc2c(c1)OCO2)C1CCCN(S(=O)(=O)c2cccs2)C1 (stereo not drawn) | -10.1% (inactive)
51 | C[C@@H]1ON(C)[C@H]2C[C@H]3c4cc(N5CCN(C)CC5)ccc4CCN3C(=O)[C@@H]12 | 4.7% (inactive)
52 | Cc1ccc(C(CC(=O)O)NC(=O)c2ccc(S(=O)(=O)N3CCCC3)cc2)cc1 (stereo not drawn) | -5.6% (inactive)
53 | CC(=O)Nn1cc2c(=O)n(C)c(=O)n(C)c2c1 | -0.7% (inactive)
54 | Cc1cc(S(=O)(=O)c2cc3ccc(O)c(C)c3oc2=O)ccc1F | 6% (inactive)
55 | Cc1cccc(C)c1NC(=O)CS(=O)CC(=O)N1CCN(c2ccccc2)CC1 (stereo not drawn) | 16% (inactive)
56 | COc1cc2c(C(=O)O)c(C)n(C)c2c2ccccc12 | -42.6% (inactive)
57 | O=C(c1cccc(F)c1)N1CCN(c2ccc([N+](=O)[O-])c(N3CCCCC3)c2)CC1 | 44.3% (active)
58 | Cc1ccc(-c2nc(C)sc2CC(=O)OCC(=O)Nc2c(F)cccc2F)cc1 | 24.9% (active)
59 | Cc1nnc(SC(C)C(=O)Nc2ccc(S(=O)(=O)NC3CCCCC3)cc2)s1 (stereo not drawn) | 25.4% (active)
60 | O=[N+]([O-])c1ccc(NC(=S)N2CCN(c3ccccn3)CC2)cc1 | 5% (inactive)
61 | CC1(C)S[C@@H]2[C@H](NC(=O)COc3ccccc3)C(=O)N2C1C(=O)OCc1ccccc1 (stereo partly drawn) | 26.2% (active)
62 | CCCc1cc(=O)oc2c(C)c(OC(C)C(=O)NCC(O)c3ccccc3)ccc12 (stereo not drawn) | 22.4% (active)
63 | CC(C)CN(C(=O)c1cccc(S(=O)(=O)N2CCCCC2)c1)C1CCS(=O)(=O)C1 (stereo not drawn) | -6.3% (inactive)
64 | O=C(O)c1ccc(F)c(S(=O)(=O)Nc2ccccc2)c1 | -11.7% (inactive)
65 | CCc1nnc(NC(=O)CSc2nnc(COc3ccc(C#N)cc3)n2-c2ccccc2)s1 | 0.5% (inactive)
66 | COc1cccc(C2/C(=C(/O)c3ccc(F)cc3)C(=O)C(=O)N2CCN(C)C)c1 (stereo not drawn) | 4% (inactive)
67 | COc1ccc(CCN=C2SCC(=O)N2C)cc1OC | 0.9% (inactive)
68 | COc1cc(C2C(C(=O)c3sc(C)nc3C)=C(O)C(=O)N2CCN(C)C)cc(OC)c1OC (stereo not drawn) | 0.6% (inactive)
69 | O=C(CN1C(=O)NC(Cc2c[nH]c3ccccc23)C1=O)Nc1ccccc1C(F)(F)F (stereo not drawn) | -6.7% (inactive)
70 | CC(C)(C)S(=O)(=O)c1ccccc1-c1noc(-c2ccccc2)c1C(N)=O | 42.7% (active)
71 | CN(Cc1ccccc1)C(=O)C1CCCN(c2ncnc3c2nc2n3CCCCC2)C1 (stereo not drawn) | 10% (inactive)
72 | CCOC(=O)c1cc2n(c1N)-c1ccccc1C2=O | 29.5% (active)

Row | Structure (SMILES) | inhibition
73 | CCOC(=O)C1(C)CCCN(C(=O)c2cccc(Cl)c2)C1 (stereo not drawn) | 20% (active)
74 | COC(=O)Cc1ccc(OCC(=O)Nc2ccc(OC(F)(F)F)cc2)cc1 | 1.7% (inactive)
75 | C=C(C)C1CC=C(C)/C(=N/NC(=O)CCCNc2cccc(C)c2)C1 (stereo not drawn) | 1.4% (inactive)
76 | CC1(C)SC2C(NC(=O)COc3ccccc3)C(=O)N2C1C(=O)O (stereo not drawn) | -22.6% (inactive) and -10.8% (inactive)
77 | COc1ccc(C(=O)N2CC3(C)CC2CC(C)(C)C3)cc1OC (stereo not drawn) | 33.3% (active)
78 | CC(=O)NC(CC(=O)Nc1nc(-c2ccccc2)c(C(C)=O)s1)c1ccccc1 (stereo not drawn) | -4.6% (inactive)
79 | CCOC(=O)C1=C(N)N2C(=O)C(C)SC2=C(C(=O)OCC)C1c1cc(OC)c(OC)c(OC)c1 (stereo not drawn) | 6.5% (inactive)
80 | CCOC(=O)c1c(/N=C/C2C(=O)CC(C)(C)CC2=O)sc(C)c1C | -41.2% (inactive)
81 | O=C(O)C1CCCN(CCC=C(c2ccccc2)c2ccccc2)C1 (stereo not drawn) | 1.9% (inactive)
82 | Cn1c(=O)c2c(nc(OCc3cccnc3)n2Cc2ccccc2)n(C)c1=O | 28.5% (active)
83 | CN=C(c1ccccc1)c1c(C)cccc1C | 1.9% (inactive)
84 | Cc1ccc(S(=O)(=O)C2C(=O)NC3(C)CC2c2ccccc2O3)cc1 (stereo not drawn) | -9.3% (inactive)
85 | O=C(N/N=C/c1ccc(Br)o1)c1cncc(Br)c1 | 2.7% (inactive)
86 | COc1ccc(C)cc1Nc1n[n+](-c2ccccc2)c(-c2cccc(Cl)c2Cl)s1 | 9.5% (inactive)
87 | CCc1nonc1NC(=O)c1oc2ccc(Cl)cc2c1C | 13.2% (inactive)
88 | COC(CNC(=O)c1ccc2c(c1)ncn2-c1cc(C)cc(C)c1)OC | -2.4% (inactive)
89 | O=C1OC[C@@H]2CCCN2C(=O)[C@H](CC(=O)N(CCO)Cc2ccccc2)C/C=C\CC[C@@H]1Cc1ccc(F)cc1 | 4.4% (inactive)
90 | O=C(C1CCN(CC2CCCCC2)CC1)N1CCCC1 | 10.7% (inactive)
91 | COc1ccc(-c2c(C)cc3oc(=O)cc(-c4ccccc4)c3c2C)cc1C=O | 34.1% (active)
92 | Cc1ccc(F)c(S(=O)(=O)NC(=O)C2(C)CCN2C(=O)c2ccco2)c1 (stereo not drawn) | 24.2% (active)
93 | Cc1c(CCO)c(=O)n(-c2ccccc2)n1S(=O)(=O)c1ccc(F)cc1 | -66% (inactive)

Reference: PubChem BioAssay AID602438 (Sanford-Burnham Center for Chemical Genomics, 2012)
